NPR1 antag: Natriuretic polypeptide receptor (hNpr1) antagonism - Primary qHTS; Potency, µM (titrated, usually from 46.3 µM), for the others: at the highest dose activity change, negative = inhibition, usual class: inhibitors; 76,000 tested, 1.6% active; HEK293 hNpr1 GloSensor cGMP, ANP-stimulated luminescence; AID 1347048, 2019; Atrial natriuretic peptide receptor 1 (Homo sapiens), P16066; calls by dose curve; also: % is scaled to controls: 0 for no effect and ±100 for the full control effect; nearly all actives have a fitted effect of over 60% in size
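Compound pre-incubated 30 min at room temperature on GloSensor-loaded HEK293 cells stably carrying hNpr1 and the pGS-40F cGMP biosensor. Stimulation uses hNppA at 0.1 nM final; luminescence is taken at baseline and 20 min post-agonist.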
HEK cytotox: Cytotoxic Profiling in HEK 293 Cell Line of Diverse Libraries Using Quantitative High-Throughput Screening | HEK 293 viability, ATP luminescence (CellTiter-Glo), 48-72 h | Potency, µM (series often up to 115 µM), without a hit: top-dose activity change, negative = cytotoxicity, hits mostly inhibitors | 94,000 tested, 6.6% active | AID 1345083, 2018; also: % is scaled to controls: 0 for no effect and ±100 for the full control effect; nearly all actives have a fitted effect of over 60% in size
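HEK 293 cells at 250 cells/well were exposed to compounds by pintool transfer for 48 or 72 hr at 37 degree Celsius, 5% CO2. Viability was read as ATP-coupled luminescence with CellTiter-Glo after 10 min at room temperature.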
FLuc inh-1: Firefly luciferase inhibition profiling of diverse chemical library using quantitative high-throughput screening. 76,000 tested, 2.5% active. Luciferin 4-monooxygenase (Photinus pyralis), P08659. purified P. pyralis luciferase, luminescence, biochemical. Potency, µM (top dose mostly 115 µM), hits mostly inhibitors; also: % is scaled to controls: 0 for no effect and ±100 for the full control effect; nearly all actives have a fitted effect of over 65% in size
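Cell-free enzyme assay, 10nM P. pyralis luciferase, luciferin and ATP each at 10uM. Inhibition profiled over a 6-point titration, read as luminescence.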
GPT2 inh: Primary qHTS assay for inhibitors of Glutamate pyruvate transaminase 2 (GPT2); Alanine aminotransferase 2 (Homo sapiens), Q8TD30; AID 1671188, 2021; 100,000 tested, 0.25% active; Potency, µM (highest dose often 57.7 µM), inactives show at the top dose activity change, negative = inhibition, actives largely listed as inhibitors; Recombinant GPT2, coupled pyruvate oxidase/HRP Amplex Red fluorescence; also: % is scaled to controls: 0 for no effect and ±100 for the full control effect; nearly all actives have a fitted effect of over 60% in size
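Fluorescence read-out: pyruvate from GPT2 turnover coupled to pyruvate oxidase, HRP and Amplex Red (0.2mM ThPP, 0.2U/mL PO and HRP, 50uM Amplex final). Substrates 250uM a-KG, 2mM L-alanine; enzyme 10ng/uL; 30 min RT.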
NIH3T3 tox: Cytotoxic Profiling in NIH 3T3 Cell Line of Diverse Libraries Using Quantitative High-Throughput Screening; Potency, µM (series often up to 96.7 µM), without a hit: at the top dose activity change, negative = cytotoxicity, hits mostly inhibitors; NIH 3T3 viability, CellTiter-Glo ATP luminescence, 48-72 h; 94,000 tested, 4.3% active; AID 1345082, 2018; also: % is scaled to controls: 0 for no effect and ±100 for the full control effect; nearly all actives have a fitted effect of over 55% in size
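NIH 3T3 cells at 400 cells/well received 23 nL of compound by pintool and were incubated 48 or 72 h at 37 °C. Viability was read as ATP-coupled CellTiter-Glo luminescence.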
FLuc SDR no ATP: Firefly luciferase (FLuc-C-HiBiT) SDR gain of signal screen - without ATP; shares compounds with FLuc inh-1; Purified FLuc-C-HiBiT, Nano-Glo HiBiT luminescence, no ATP; Potency, µM (series often up to 32.7 µM), for the others: top-dose activation (signal gain), hits mostly activators; 1,300 tested, 7.8% active; AID 1963318, 2024; also: nearly all actives have a fitted effect of over 55% in size
FLuc SDR ATP: Firefly luciferase (FLuc-C-HiBiT) SDR gain of signal screen - plus ATP. purified FLuc-C-HiBiT + ATP, HiBiT complementation luminescence. 1,300 tested, 8.7% active. Potency, µM (highest dose often 32.7 µM), without a hit: at the highest dose activation (gain of signal), hits mostly activators. shares compounds with FLuc inh-1;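 also: signal reports ligand binding via conformational change of the enzyme rather than luciferase catalysis; % of control where 0% means no effect; nearly all actives have a fitted effect of over 55% in size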
FLuc inh-2: Firefly luciferase (FLuc-C-HiBiT) enzymatic inhibition screen - Functional assay; purified FLuc-C-HiBiT enzyme, luciferin luminescence; 1,300 tested, 42% active; shares compounds with FLuc inh-1; Potency, µM (top dose mostly 32.7 µM), without a hit: at the highest dose activity change, negative = inhibition, most hits filed as inhibitors; also: % is scaled to controls: 0 for no effect and ±100 for the full control effect; nearly all actives have a fitted effect of over 70% in size
The depositor's hits bear a star; ! = a repeat was not active; [ ] = another dose, or the depositor's remark. A selection: hits, their analogues and other compounds. The true share with any hit is near 10%. Unless noted, calls follow the shape of the dose curve; as a rule, active = well fitted curve in the direction sought with a large enough effect; inconclusive = small, poorly fitted or top-dose-only effect, or another doubt; inactive = no such curve, though single readings can be large; an effect the other way counts as inactive or inconclusive. Potency is read from the fitted curve at half-maximal effect.

How did CCN(CC)CCOc1ccc(-c2nc3cc(Cl)ccc3s2)cc1 do in these assays?
FLuc SDR no ATP: 20.6%[65.7 µM]; FLuc SDR ATP: 13.2%[65.7 µM]; FLuc inh-2: inconclusive

How did COc1ccc(-c2cccc(COc3cnc4c(ccn4CC(=O)O)c3)c2)c(C)c1 do in these assays?
NPR1 antag: -10.5%[70.6 µM]; HEK cytotox: inconclusive; FLuc inh-1: inactive; GPT2 inh: 0.7%[88.5 µM]; NIH3T3 tox: inconclusive; FLuc SDR no ATP: 9.1%; FLuc SDR ATP: 8.2%; FLuc inh-2: -5.6%

Results for COc1ccc(OCC(=O)Nc2ccc(O)c(-c3nc4ccccc4s3)c2)cc1 ?
FLuc SDR no ATP: 12.8%; FLuc SDR ATP: 9.8%; FLuc inh-2: -14.4%

What do the screens show for `O=C1NCCCCCCN(C(=O)c2ccco2)[C@H]2C[C@H](C(=O)N3CCc4ccccc4C3)C[C@@H]12`?
NPR1 antag: 0.2%; HEK cytotox: -25.9%; FLuc inh-1: inactive; GPT2 inh: inactive; NIH3T3 tox: -1.9%

How did COc1cccc(C(=O)Nc2ccccc2-c2nc3ccccc3s2)c1 do in these assays?
FLuc SDR no ATP: 8.4%; FLuc SDR ATP: 8.0%; FLuc inh-2: 0.6%

What do the screens show for `COc1cccc(C(=O)N2CCC(C(=O)N3CCC(c4nc5ncccc5[nH]4)CC3)C2)c1` (centres undefined)?
HEK cytotox: 0.8%; GPT2 inh: inactive; NIH3T3 tox: -11.8%

What do the screens show for `O=[S+]1([O-])c2cccnc2OC(COc2ccccc2)CN1C1Cc2ccccc2C1` (centres undefined)?
HEK cytotox: inconclusive; GPT2 inh: 0.4%[27.3 µM]; NIH3T3 tox: inconclusive

What do the screens show for `Cc1ccc2nc(-c3ccc(NC(=O)COc4ccccc4)cc3)sc2c1`?
FLuc SDR no ATP: 26.4%; FLuc SDR ATP: 19.2%; FLuc inh-2: 6.24µM*

How did COc1ccc(-c2cc(N3CCCC(NC(=O)c4cc(OC)cc(OC)c4)C3)n[nH]2)cc1 (centres undefined) do in these assays?
NPR1 antag: -19.0%; HEK cytotox: inconclusive; FLuc inh-1: 5.62µM*; GPT2 inh: inactive; NIH3T3 tox: inconclusive; FLuc SDR no ATP: 24.5%; FLuc SDR ATP: 17.0%; FLuc inh-2: inconclusive

Results for Cc1nn(-c2ccccc2)c2c1C(C(C)C)N(C1CCN(C(=O)c3ccc(Cl)nc3)C1)C2=O (centres undefined) ?
HEK cytotox: inconclusive; NIH3T3 tox: -26.3%

How did Cc1ccccc1CCNC(=O)c1ccc2c(c1)nc1n2CCOC1 do in these assays?
FLuc SDR no ATP: 12.4µM*; FLuc SDR ATP: inconclusive; FLuc inh-2: 4.95µM*

Results for Cc1nnc2ccc(N3CCN(C(=O)c4ccc(F)cc4)CC3)nn12 ?
HEK cytotox: -27.6%[172 µM]; NIH3T3 tox: inconclusive

Results for COc1ccc(-c2nc3ncccc3[nH]2)cc1 ?
NPR1 antag: -17.4%[70.6 µM]; HEK cytotox: 79.4µM*; FLuc inh-1: 12.6µM*; GPT2 inh: -0.4%[88.5 µM]; NIH3T3 tox: 79.4µM*!; FLuc SDR no ATP: inconclusive; FLuc SDR ATP: inconclusive; FLuc inh-2: 16µM*

How did COc1ccc(C(=O)Nc2cnc(-c3ccc(Cl)cc3)nc2)cc1 do in these assays?
NPR1 antag: -26.6%; HEK cytotox: inconclusive; FLuc inh-1: inconclusive; GPT2 inh: inactive; NIH3T3 tox: inactive

What do the screens show for `COCC(=O)NC1CCN(c2ccnc3ccnn23)CC1`?
HEK cytotox: -6.9%[172 µM]; GPT2 inh: -24.0%[88.5 µM]; NIH3T3 tox: -24.5%[138 µM]

What do the screens show for `CC(=O)Nc1ccc(NC(=O)c2cc3n(n2)CC(c2ccc(Br)cc2)OC3)cc1` (centres undefined)?
NPR1 antag: inconclusive; HEK cytotox: inconclusive; FLuc inh-1: inconclusive; GPT2 inh: -2.6%; NIH3T3 tox: inconclusive

What do the screens show for `Cc1ccccc1CCNC(=O)c1ccc2c(c1)nc1n2CCCCC1`?
FLuc SDR no ATP: 2.79µM*; FLuc SDR ATP: inconclusive; FLuc inh-2: 0.881µM*

Results for CCN1C[C@H]2COc3ccccc3[C@H]2N(C(=O)COc2ccccc2)CCC1=O ?
HEK cytotox: -8.6%; NIH3T3 tox: inconclusive

How did COc1ccc(-c2nc(C)c(CCNC(=O)c3cccs3)s2)cc1 do in these assays?
FLuc SDR no ATP: 24.3%; FLuc SDR ATP: 17.0%; FLuc inh-2: inconclusive

What do the screens show for `O=C1CC2(CCN(Cc3ccsc3)CC2)Oc2ccccc2N1c1ccccc1`?
NPR1 antag: -12.6%; HEK cytotox: inconclusive; FLuc inh-1: inactive; GPT2 inh: -2.4%; NIH3T3 tox: inconclusive

Results for c1ccc2cc(-c3nc(C4CCOC4)no3)ncc2c1 (centres undefined) ?
NPR1 antag: inconclusive; HEK cytotox: 1.0%; FLuc inh-1: 2.51µM*; GPT2 inh: -32.9%; NIH3T3 tox: -29.2%; FLuc SDR no ATP: 14.7%; FLuc SDR ATP: inconclusive; FLuc inh-2: inconclusive

Screening results as filed in PubChem BioAssay.
